Hit rate of the full screen: of about 1,300 compounds, about 980 (75%) were called active. Not shown: some 4% with an inconclusive outcome. The list shows a part of the results.
molecular target: Sulfhydryl oxidase 1 (Homo sapiens) (UniProt O00391); test: QSOX1 enzyme inhibitors, primary screen, biochemical, HyperBlu H2O2 luminescence, HTS (AID 1347420); conditions: recombinant QSOX1, HyperBlu H2O2 luminescence; at 12.5 µM; stronger effect = higher value; active = any value above zero; also: values above 100% were filed as inconclusive
Sequence (O00391 whole entry, looked up): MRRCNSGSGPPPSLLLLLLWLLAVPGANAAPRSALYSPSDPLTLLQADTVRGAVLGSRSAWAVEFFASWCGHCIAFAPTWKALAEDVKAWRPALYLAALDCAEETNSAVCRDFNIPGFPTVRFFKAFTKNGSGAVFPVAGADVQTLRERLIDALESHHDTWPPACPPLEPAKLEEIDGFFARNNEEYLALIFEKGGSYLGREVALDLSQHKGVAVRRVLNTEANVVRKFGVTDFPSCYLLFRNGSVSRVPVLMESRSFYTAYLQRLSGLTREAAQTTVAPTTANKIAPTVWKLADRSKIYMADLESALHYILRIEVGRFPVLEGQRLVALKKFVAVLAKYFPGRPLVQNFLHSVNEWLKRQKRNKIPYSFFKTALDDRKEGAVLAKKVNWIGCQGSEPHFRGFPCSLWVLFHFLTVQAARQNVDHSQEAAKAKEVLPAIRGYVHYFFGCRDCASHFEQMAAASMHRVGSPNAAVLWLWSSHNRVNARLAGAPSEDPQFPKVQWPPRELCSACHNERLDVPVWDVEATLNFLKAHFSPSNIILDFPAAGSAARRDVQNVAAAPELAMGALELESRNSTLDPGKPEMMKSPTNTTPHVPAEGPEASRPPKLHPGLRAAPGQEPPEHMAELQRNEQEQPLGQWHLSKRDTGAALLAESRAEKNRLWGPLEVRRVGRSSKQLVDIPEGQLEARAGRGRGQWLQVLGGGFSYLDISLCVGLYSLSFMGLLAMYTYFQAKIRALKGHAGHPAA

Row | Compound | inhibition
1 | CC(=O)[C@@]1(O)CC[C@H]2[C@@H]3CCC4=CC(=O)CC[C@]4(C)[C@H]3CC[C@@]21C | 0.7% (active)
2 | CNc1ncnc2c1ncn2[C@H]1C[C@H](OP(=O)(O)O)[C@@H](COP(=O)(O)O)O1 | 13.4% (active)
3 | COc1ccc2c(c1)c(CC(=O)O)c(C)n2Cc1ccc(Cl)cc1 | 5.8% (active)
4 | CCCC(C(=O)OCCN(CC)CC)(c1ccccc1)c1ccccc1 | 6.2% (active)
5 | NC[C@@H]1O[C@H](c2ccccc2)Cc2c1ccc(O)c2O | 71.1% (active)
6 | CCN(CC)CCNC(=O)c1ccc(N)cc1 | 7.8% (active)
7 | CC(=O)Oc1ccccc1C(=O)O | 12.4% (active)
8 | C[C@](N)(Cc1ccc(O)c(O)c1)C(=O)O | 36.6% (active)
9 | O=c1cc(O)cc(/C=C/c2ccc(O)c(O)c2)o1 | 84.2% (active)
10 | CNc1cc(NS(=O)(=O)c2ccc(N)cc2)nc(NC)n1 | 1.3% (active)
11 | Cc1ccc([N+](=O)[O-])cc1S(=O)(=O)N(C)C | -9.6% (inactive)
12 | O=C(/C=C/c1ccc(O)cc1)c1ccc(O)cc1O | 58.4% (active)
13 | CC(C)(C)NCC(O)c1cc(O)cc(O)c1 (stereo unspecified) | 3% (active)
14 | Oc1ccc(Cn2cc[nH]c2=S)cc1 | 22.2% (active)
15 | O=C(O)c1ccccc1Nc1cccc(OCc2ccc3ccccc3n2)c1 | 70.1% (active)
16 | O=C(O)CN(CCN(CC(=O)O)CC(=O)O)CCN(CC(=O)O)CC(=O)O | 25.6% (active)
17 | CC(=O)N[C@@H](CS)C(=O)O | 43.1% (active)
18 | O=C(O)CCC(C(=O)O)N1C(=O)c2ccccc2C1=O (stereo unspecified) | -7.5% (inactive)
19 | CN(C)CCCc1cc(C(=O)Nc2ccc(-c3ccncc3)cc2)ccc1O | 14.6% (active)
20 | CCn1c(=O)[nH]c2cc(Cl)c(Cl)cc21 | 20.4% (active)
21 | CCC(=O)c1ccc2c(c1)N(CCCN(C)C)c1ccccc1S2 | 96.5% (active)

Row | Compound | inhibition
22 | CNCCC=C1c2ccccc2CCc2ccccc21 | 0.1% (active)
23 | O=c1[nH]c(=S)[nH]c(-c2ccccc2)c1Cc1c(O)ccc2ccccc12 | 55.9% (active)
24 | CC[C@@H](CO)Nc1nc(NCc2ccccc2)c2ncn(C(C)C)c2n1 | 24.9% (active)
25 | NC/C=C/C(=O)O | 1.4% (active)
26 | COc1cc(C(O)C(=O)O)ccc1O (stereo unspecified) | 12.1% (active)
27 | OC[C@H]1O[C@@H](n2cnc3c(NC4CCCCC4)ncnc32)[C@H](O)[C@@H]1O | 19.1% (active)
28 | Nc1ccc(S(=O)(=O)Nc2ccnn2-c2ccccc2)cc1 | 27.9% (active)
29 | NC(N)=NC(=O)Cc1c(Cl)cccc1Cl | 16.4% (active)
30 | CN(C)C(=O)/N=N/C(=O)N(C)C | 13.5% (active)
31 | N[C@@H](Cc1ccc(O)c(I)c1)C(=O)O | 14.8% (active)
32 | N[C@@H](Cc1c[nH]c2ccc(O)cc12)C(=O)O | 45.4% (active)
33 | C#CCCN | 25.9% (active)
34 | CCCN(CCC)C(=O)C(CCC(=O)O)NC(=O)c1ccccc1 (stereo unspecified) | 12% (active)
35 | CN=c1nc(-c2ccccc2)n(-c2ccccc2)s1 | 25.4% (active)
36 | CCC1(O)CC2CN(CCc3c([nH]c4ccccc34)[C@@](C(=O)OC)(c3cc4c(cc3OC)N(C=O)C3[C@]45CCN4CC=C[C@@](CC)([C@@H](OC(C)=O)[C@]3(O)C(=O)OC)[C@H]45)C2)C1 (stereo partly specified) | 2.9% (active)
37 | C1COC(NC(C2CC2)C2CC2)=N1 | -6.7% (inactive)
38 | O=c1onc2n1-c1cc(Br)ccc1OC2 | 5.7% (active)
39 | NCCc1ccc(O)c(O)c1 | 61.7% (active)
40 | O=C(O)C1=CCCNC1 | 5.6% (active)
41 | O=C(Nc1ccccc1)c1cc([N+](=O)[O-])ccc1Cl | 35.3% (active)
42 | Oc1cc2c(cc1O)CN(C(=S)NCCc1ccc(Cl)cc1)CCC2 | 83.2% (active)

Row | Compound | inhibition
43 | NC(N)=NC(=O)c1nc(Cl)c(N2CCCCCC2)nc1N | 24.3% (active)
44 | CCCCCCCCCCCCCCCC(=O)NCCO | 8.6% (active)
45 | Cn1c(=O)c2c(ncn2C)n(C)c1=O | -2% (inactive)
46 | Cc1cc(C(C)(C)C)cc(C)c1CC1=NCCN1 | 5% (active)
47 | Cc1c(OCC(F)(F)F)ccnc1CS(=O)c1nc2ccccc2[nH]1 (stereo unspecified) | 2.3% (active)
48 | N[C@@H](Cc1ccc(O)c(O)c1)C(=O)O | 43.6% (active)
49 | Nc1c2c(nc3ccccc13)CCCC2O (stereo unspecified) | 4% (active)
50 | CN(C)CCOC(c1ccccc1)c1ccccc1 | 15.9% (active)
51 | Nc1ncnc2c1ncn2C1CCCO1 (stereo unspecified) | -13.6% (inactive)
52 | CO[C@@]1(NC(=O)CSCC#N)C(=O)N2C(C(=O)O)=C(CSc3nnnn3C)CS[C@@H]21 | 10% (active)
53 | COc1ccc2cc([C@H](C)C(=O)O)ccc2c1 | -13.9% (inactive)
54 | C[C@]12C[C@H](O)[C@H]3[C@@H](CCC4=CC(=O)CC[C@@]43C)[C@@H]1CC[C@@H]2C(=O)CO | 9.4% (active)
55 | Nc1nc2c(ncn2[C@@H]2O[C@H](CO)[C@@H](O)[C@@H]2O)c(=O)[nH]1 | 7.5% (active)
56 | O=C(O)CN(CCOCCOCCN(CC(=O)O)CC(=O)O)CC(=O)O | 13.4% (active)
57 | COc1cc2ncnc(Nc3cccc(Cl)c3)c2cc1OC | 0.4% (active)
58 | CC(=O)/C(C)=N/O | -16.7% (inactive)
59 | CN1CCN(C2=Nc3ccccc3Oc3ccc(Cl)cc32)CC1 | -12.8% (inactive)
60 | O=c1cc(-c2ccccc2)[nH]c2nc(Cl)ccc12 | 2.9% (active)
61 | CCOC(=O)C1=C(C)NC(C)=C(C(=O)OC)C1c1cccc(Cl)c1Cl (stereo unspecified) | 6.3% (active)
